Bioassay records deposited in PubChem BioAssay by several laboratories.
PAX8 reporter – lowers PAX8-driven luciferase in RMG-I cells; RMG-I TPO-luciferase reporter, SteadyGlo, 24 h; inhibition, % at 12.6 µM; 360,000 compounds, 1.2% hits; AID 652154;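 active = mean replicate inhibition at least 60% with every replicate also reaching 60%; inconclusive = only one of the two criteria is met; inactive = mean below 60% and not all replicates reaching 60%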;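 also: luciferase light reporting Pax8 driven TPO promoter activity; plate controls were median of neutral control wells for no effect and mitoxantrone controls for full effect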
LGR2 inh – blocks bursicon-induced cAMP signaling via Drosophila LGR2; AID 720647; 380,000 compounds, 0.35% hits; HEK293 LGR2, CRE-luciferase, bursicon-stimulated, 4 h; inhibition, % at 9.99 µM;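 active = drop in luminescence signal, shown as inhibition above about 50% in the replicate tests, limit read from the data, passing the limit was not always enough; inconclusive = probably only some replicates passing the limit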;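 also: agonist challenge used bursicon conditioned medium at about half maximal strength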
EWS-Fli block – inhibitors of EWS/Fli oncoprotein transcriptional activity; A673 NR0B1-luciferase reporter, viability-normalised; inhibition, % at 12.6 µM; 350,000 compounds, 0.67% hits; AID 651661;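 active = mean inhibition of at least 50% after viability correction, with every replicate also passing that limit; inconclusive = mean reaches 50% but only one of two replicates passes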;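 also: firefly luciferase signal divided by Alamar Blue viability fluorescence both relative to DMSO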
CF NFkB inh – inhibitors of cystic fibrosis induced NF-kB; inhibition, % at 5 µM; 360,000 compounds, 0.86% hits; KKLEB NF-kB-GFP reporter, PAF-induced, GFP fluorescence overnight;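 active = at least 50% inhibition at 5 µM, scaled per plate between neutral and stimulator controls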;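 also: PAF is a Pseudomonas aeruginosa culture filtrate used as stimulus; plate controls were PAF-stimulated DMSO wells for no effect and unstimulated DMSO wells for full effect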
KKLEB tox – CF airway cell cytotoxicity counter-screen. KKLEB CF airway cells viability, ATPlite luminescence, overnight; hits give low values; cells stimulated with P. aeruginosa culture filtrate. activity change (cytotoxicity), % at 5 µM. 360,000 compounds, 0.36% hits;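 active = corrected activity change at or below -50% at 5 µM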
Shn3 inh set2 – reduces Shn3 3'UTR luciferase signal in osteoblasts | Clone20 osteoblast Shn3 3'UTR firefly luciferase, 24 h | inhibition, % at 12.5 µM | 360,000 compounds, 0.52% hits | AID 588674;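 active = mean inhibition of at least 75% with every replicate also reaching 75%; inconclusive = mean inhibition at least 75% but some replicate below; inactive = mean inhibition below 75%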;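 also: 0% = median of neutral control wells and 100% = pilot-screen positive control compound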
An asterisk follows results filed as active; u = inconclusive; x = no result shown. Compounds with a hit are over-represented: about 2% of the library has one in this group of screens.

SMILES	PAX8 reporter	LGR2 inh	EWS-Fli block	CF NFkB inh	KKLEB tox	Shn3 inh set2
CO[C@@H]1CN(C)C(=O)c2cc(NC(=O)c3ccc(-c4ccccc4)cc3)ccc2OC[C@H](C)NC[C@H]1C	84*	0	54*	x	x	x
Cc1noc(C)c1NC(=O)N(C)C[C@@H]1Oc2ccc(NS(=O)(=O)c3ccc(F)cc3)cc2CC(=O)N([C@@H](C)CO)C[C@@H]1C	x	-16	-8	x	x	x
O=C(Nc1cccc(F)c1)N1CC(=O)N2[C@H](CO)[C@H](c3ccc(-c4ccccc4)cc3)[C@@H]2C1	19	1	2	x	x	x
Cc1noc(C)c1NC(=O)N(C)C[C@@H]1OCCCC[C@@H](C)Oc2ccc(NS(=O)(=O)c3c(C)noc3C)cc2C(=O)N([C@H](C)CO)C[C@H]1C	1	-12	-5	x	x	x
NC(=S)N/N=C/c1ccc(/C=N/NC(N)=S)cc1	1	-9	2	-19	2	2
COc1cc(C(=O)N/N=C(\c2ccccc2)c2ccccn2)cc(OC)c1OC	72*	43	25	16	2	89*
CCCNC(=O)N1CC2(C1)[C@@H](c1ccccc1)[C@@H](CO)N2Cc1ccc(F)cc1	13	5	-11	x	x	x
COc1ccc(/C=N/Nc2ncccc2[N+](=O)[O-])c(OC)c1	-105	66*	-136	8	6	-19
COc1ccc(S(=O)(=O)N(C)C[C@@H]2Oc3ccc(NC(=O)Nc4ccc(C(F)(F)F)cc4)cc3C(=O)N([C@H](C)CO)C[C@@H]2C)cc1	x	5	7	x	x	x
O=C(Nc1cccc(O)c1)C(=O)Nc1ccccn1	67*	78*	8	-14	0	12
O=[N+]([O-])c1cc([N+](=O)[O-])c2cc3ccccc3nc2c1	27	11	72*	84*	-2	71
C[C@@H]1CCCCO[C@@H](CN(C)Cc2ccc(Cl)c(Cl)c2)[C@H](C)CN([C@@H](C)CO)C(=O)c2cc(NS(=O)(=O)c3cccs3)ccc2O1	71*	6	2	x	x	x
COc1cc2ccccc2cc1C(=O)O	-5	x	x	-18	-7	4
O=C(C[C@@H]1C[C@H]2c3cc(NS(=O)(=O)c4ccc(F)cc4)ccc3O[C@H]2[C@@H](CO)O1)NCc1ccc(Oc2ccccc2)cc1	91*	x	59*	x	x	x
C[C@H]1CN([C@@H](C)CO)C(=O)Cc2cc(NS(=O)(=O)c3cccs3)ccc2O[C@@H]1CN(C)C(=O)Nc1ccc2c(c1)OCO2	x	15	1	x	x	x
O=S(=O)(/C(=C/c1ccc(C(F)(F)F)cc1)c1nc2ccccc2[nH]1)c1ccccc1	115*	u	x	84*	-64*	39
Cc1nnc(N2CCCC(C(=O)Nc3cc(F)ccc3F)C2)c2nn(-c3ccccc3)c(C)c12 (centres undefined)	x	x	x	14	-1	22
O=C1CNC[C@H]2[C@@H](c3ccc(C#CC4CCCC4)cc3)[C@@H](CO)N12	-11	15	8	x	x	x
CN(C)CC(=O)Nc1ccc2c(c1)[C@H]1C[C@@H](CC(=O)NCCc3ccccc3)O[C@@H](CO)[C@H]1O2	-7	-4	-2	x	x	x
COc1ccc(S(=O)(=O)Nc2ccc3c(c2)C(=O)N([C@@H](C)CO)C[C@H](C)[C@@H](CN(C)C(=O)Nc2ccc(C(F)(F)F)cc2)OCCCC[C@H](C)O3)cc1	65*	18	10	x	x	x
C[C@H](CO)N1C[C@H](C)[C@H](CN(C)CC2CC2)Oc2cc(Br)ccc2S1(=O)=O	-10	8	-14	x	x	x
COc1ccc(/C=C2\SC(=S)N(CCCC(=O)N3CCCCC3CCO)C2=O)cc1 (centres undefined)	75*	-4	x	14	-12	8
Clc1ccc(CSc2nc3ccncc3[nH]2)cc1	-19	31	25	-4	-59*	-47
CC(=O)N1c2ccc(S(=O)(=O)N3CCC(C(=O)N4CCN(c5cc(Cl)ccc5C)CC4)CC3)cc2CC1C (centres undefined)	24	18	16	23	-3	89*
C[C@@H]1CN([C@@H](C)CO)C(=O)Cc2cc(NC(=O)c3ccncc3)ccc2O[C@H]1CN(C)Cc1ccc2c(c1)OCO2	4	6	-6	x	x	x
O=C(/C(=C/O)N=Nc1ccccc1)c1ccc(Cl)cc1	24	-89	3	63*	-29	14
CCC(C)(C)c1ccc(OCCCC[n+]2cccc(C)c2C)c(C(C)(C)CC)c1	98*	x	u	47	-32	x
C[C@@H]1CN([C@@H](C)CO)C(=O)c2ccccc2-c2ccccc2CO[C@@H]1CN(C)Cc1ccc(Cl)c(Cl)c1	71*	2	3	x	x	x
CCOC(=O)c1cccc(NS(=O)(=O)c2c(C)[nH]c(=O)[nH]c2=O)c1	x	x	x	4	10	-5
CO[C@@H]1CN(C)C(=O)c2ccc(NC(=O)Nc3cc(F)ccc3F)cc2OC[C@@H](C)NC[C@H]1C	x	-10	13	x	x	x
